Assay [1] can be described thus: compounds binding Alexa647 anti-His antibody – biochemical, small-molecule microarray, 635 nm fluorescence, artefact control for SMM control protein annotation, primary screen (AID 1128).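 Also: score merges feature fluorescence with signal-to-noise for each printed compound spot.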 As to conditions: higher = more signal.
Assay [2] relates to Human papillomavirus type 1a E7 protein (residues 1-88). Nature of the assay: HPV1a E7 small-molecule binders, primary screen, biochemical, small-molecule microarray, residues 1-88, 635 nm (AID 1129). The following applies: small-molecule microarray binding, fluorescence 635 nm; higher = more signal.
Assay [3] deals with Focal adhesion kinase 1 (Homo sapiens) (UniProt Q05397). As to the kind of experiment: PTK2 protein binding on printed compound slides – biochemical, small-molecule microarray, 635/667 nm fluorescence, BSA, DTT, primary screen (AID 1130).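 Also: composite of spot emission at 667 nm and signal to noise over triplicate slides.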 The following applies: 635 nm fluorescence, higher = more signal.
Chain of Focal adhesion kinase 1 (Homo sapiens) (Q05397 whole entry, looked up): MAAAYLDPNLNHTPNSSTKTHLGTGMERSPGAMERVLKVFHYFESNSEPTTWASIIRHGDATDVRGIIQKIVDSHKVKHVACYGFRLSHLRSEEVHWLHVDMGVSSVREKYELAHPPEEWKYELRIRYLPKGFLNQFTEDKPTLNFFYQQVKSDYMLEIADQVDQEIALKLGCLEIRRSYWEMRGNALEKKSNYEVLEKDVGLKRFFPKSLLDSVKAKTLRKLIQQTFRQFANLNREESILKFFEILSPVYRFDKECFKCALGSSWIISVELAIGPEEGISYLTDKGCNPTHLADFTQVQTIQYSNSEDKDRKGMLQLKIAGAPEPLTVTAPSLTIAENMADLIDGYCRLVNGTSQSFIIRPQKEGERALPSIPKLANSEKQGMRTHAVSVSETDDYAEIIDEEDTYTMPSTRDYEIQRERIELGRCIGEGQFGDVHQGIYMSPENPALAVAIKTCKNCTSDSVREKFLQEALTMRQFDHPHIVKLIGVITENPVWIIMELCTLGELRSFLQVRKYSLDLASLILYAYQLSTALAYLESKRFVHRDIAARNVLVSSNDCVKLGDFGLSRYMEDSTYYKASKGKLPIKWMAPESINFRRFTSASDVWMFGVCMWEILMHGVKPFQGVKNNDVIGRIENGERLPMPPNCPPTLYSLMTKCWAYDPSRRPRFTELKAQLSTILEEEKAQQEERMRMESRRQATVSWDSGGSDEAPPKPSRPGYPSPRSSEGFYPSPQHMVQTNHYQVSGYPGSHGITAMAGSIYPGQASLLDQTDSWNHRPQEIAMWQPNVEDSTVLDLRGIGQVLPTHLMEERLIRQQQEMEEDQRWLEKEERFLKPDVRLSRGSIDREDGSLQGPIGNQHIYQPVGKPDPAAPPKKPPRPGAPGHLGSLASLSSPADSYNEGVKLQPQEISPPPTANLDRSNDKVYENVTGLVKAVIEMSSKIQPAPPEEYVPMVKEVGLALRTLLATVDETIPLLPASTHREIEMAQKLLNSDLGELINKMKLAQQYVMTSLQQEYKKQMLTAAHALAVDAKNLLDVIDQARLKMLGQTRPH
The test system of assay [4] is Fibrinogen (Alexa647-labelled). As to the kind of experiment: Alexa647-fibrinogen binding to printed small molecules – biochemical, small-molecule microarray, 635/667 nm fluorescence, artefact control for SMM control-protein annotation, profiling panel (AID 1131).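 Also: z-score merges 667 nm fluorescence with per-spot signal-to-noise over triplicate slides.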 As to conditions: fibrinogen-A647 binding fluorescence, higher = more signal.
Assay [5] concerns the target Follistatin (Homo sapiens) (UniProt P19883). As to the kind of experiment: FST protein binding to printed compounds – biochemical, small-molecule microarray, 635/667 nm fluorescence, primary screen (AID 1132). The following applies: 635 nm fluorescence, higher = more signal.
Assay [6] has as its target Fibroblast growth factor 2 (Homo sapiens) (UniProt P09038). Nature of the assay: basic fibroblast growth factor binding to printed compounds – biochemical, small-molecule microarray, 635/667 nm fluorescence, primary screen (AID 1133). The following applies: FGF2, fluorescence 635/667, higher = more signal.
The nature of assay [7]: JC-1 mitochondrial potential readout, lung cancer cells – cell-based, A549, JC-1 fluorescence, basal, 24 h, 100 nL, profiling panel (AID 1138).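 Also: A549 lung adenocarcinoma cells under basal conditions with no added stimulus; test concentration not given here.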 The following applies: higher = more signal.
The subject of assay [8] is Lefty1. As to the kind of experiment: Lefty1 protein binding to printed compounds – biochemical, small-molecule microarray, 635/667 nm fluorescence, primary screen (AID 1139). The following applies: fluorescence 635/667, higher = more signal.
In assay [9] the test system is wheat germ agglutinin (Triticum aestivum), Alexa647-labelled. As to the kind of experiment: Alexa647-WGA lectin binding to printed small molecules – biochemical, small-molecule microarray, 635/667 nm fluorescence, artefact control for SMM control-protein annotation, profiling panel (AID 1140).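 Also: score merges 667 nm feature emission with signal to noise over triplicate slides.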 The following applies: WGA-A647 binding, 635 nm fluorescence, higher = more signal.

Assay [10] has as its target Luciferin 4-monooxygenase (Photinus pyralis) (UniProt P08659). Nature of the assay: inhibition of purified Photinus pyralis luciferase – biochemical, luminescence, purified enzyme, 2006 set, primary screen (AID 1141).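 Also: cell-free assay with purified firefly luciferase at 100 ng per well in PBS; test concentration not given here.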 The following applies: purified firefly luciferase, SteadyGlo luminescence, 30 min; higher = more signal, called active from +8 up or from −8 down.
The test system of assay [11] is Wnt5a (protein binding on small-molecule microarray). Nature of the assay: small molecules binding Wnt5a protein – biophysical, small-molecule microarray, 635/667 nm fluorescence, primary screen (AID 1142).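 Also: fluorescence read at 667 nm with signal to noise per printed feature.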 As to conditions: 635 nm fluorescence, higher = more signal.
Assay [12] is described as follows: ATP-based viability of Huh7 replicon cells – cell-based, CellTiter-Glo luminescence, basal, 48 h, cytotoxicity control for HCV replication inhibitor project, primary screen (AID 1143).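 Also: Huh7 hepatoma cells carrying a hepatitis C replication reporter with no stimulus; test concentration not given here.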 The following applies: higher = more signal, called active from +8 up or from −8 down.
Assay [13] can be described thus: Pseudomonas biofilm growth suppression – PAO1 strain, BacTiter-Glo luminescence, LB-PBS, primary screen (AID 1144). As to conditions: P. aeruginosa PAO1 biofilm, 12 h, higher = more signal.
Assay [14] is described as follows: basal CRE-LacZ reporter activity in PC12 – cell-based, unstimulated, primary screen (AID 1145). As to conditions: no forskolin, luminescence, 4.5 h, higher = more signal, called active from +8 up or from −8 down.
Assay [15] in a line: forskolin-driven CRE-LacZ activity in PC12 – cell-based, CRE-LacZ reporter, forskolin-stimulated, primary screen (AID 1146).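 Also: PC12 cells with 6xCRE LacZ reporter stimulated by forskolin 10 µM; beta-galactosidase reporter signal reflecting CREB driven transcription.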 The following applies: luminescence, 4.5 h, higher = more signal, called active from +8 up or from −8 down.
The target in assay [16] is Streptavidin (Streptomyces avidinii) (UniProt P22629). As to the kind of experiment: compounds binding control protein streptavidin – biophysical, small-molecule microarray, 635/667 nm fluorescence, artefact control for SMM compound annotation, primary screen (AID 1147).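 Also: signal reflects streptavidin binding to arrayed compounds as a control protein.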 The following applies: higher = more signal.
Chain of Streptavidin (Streptomyces avidinii) (P22629 whole entry, looked up): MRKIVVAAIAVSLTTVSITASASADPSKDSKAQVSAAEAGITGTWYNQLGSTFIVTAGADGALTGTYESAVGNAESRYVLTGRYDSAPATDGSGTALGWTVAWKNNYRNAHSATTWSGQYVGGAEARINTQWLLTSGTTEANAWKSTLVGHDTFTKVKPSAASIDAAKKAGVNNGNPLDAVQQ
Assay [17] in a line: probe aInhba binding on compound microarray – biochemical, small-molecule microarray, 635/667 nm fluorescence, primary screen (AID 1148).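 Also: score merges 667nm spot fluorescence with signal-to-noise for antibody binding to printed compounds.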 The following applies: higher = more signal.
Assay [18] addresses Torsin-1A (Homo sapiens) (UniProt O14656). Nature of the assay: TOR1A wild-type binding on microarray – cell lysate, small-molecule microarray, lysate, 635/667 nm, primary screen (AID 1149). As to conditions: COS7 hTOR1A-WT lysate, 635 nm fluorescence, higher = more signal.
For assay [19] the target is unchanged. Nature of the assay: torsin A mutant lysate binding on microarrays – cell lysate, small-molecule microarray, COS7 lysate, 635/667 nm fluorescence, primary screen (AID 1150).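 Also: score pools 667 nm emission and signal to noise measuring lysate protein binding.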 The following applies: COS7 hTOR1A mutant lysate, 635 nm fluorescence, higher = more signal.
Assay [20] deals with Sonic hedgehog protein (Shh). As to the kind of experiment: Sonic hedgehog microarray binding compounds – biochemical, small-molecule microarray, 635/667 nm fluorescence, primary screen (AID 1151).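 Also: Shh protein binding to compounds spotted on small-molecule microarray slides; score combines spot fluorescence intensity with signal-to-noise across triplicate slides.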 The following applies: 635 nm fluorescence, higher = more signal.

Structures are written as SMILES. Active and inactive are the calls of the source. Unless noted, no rule for the calls is given here.

Chain of Luciferin 4-monooxygenase (Photinus pyralis) (P08659 whole entry, looked up): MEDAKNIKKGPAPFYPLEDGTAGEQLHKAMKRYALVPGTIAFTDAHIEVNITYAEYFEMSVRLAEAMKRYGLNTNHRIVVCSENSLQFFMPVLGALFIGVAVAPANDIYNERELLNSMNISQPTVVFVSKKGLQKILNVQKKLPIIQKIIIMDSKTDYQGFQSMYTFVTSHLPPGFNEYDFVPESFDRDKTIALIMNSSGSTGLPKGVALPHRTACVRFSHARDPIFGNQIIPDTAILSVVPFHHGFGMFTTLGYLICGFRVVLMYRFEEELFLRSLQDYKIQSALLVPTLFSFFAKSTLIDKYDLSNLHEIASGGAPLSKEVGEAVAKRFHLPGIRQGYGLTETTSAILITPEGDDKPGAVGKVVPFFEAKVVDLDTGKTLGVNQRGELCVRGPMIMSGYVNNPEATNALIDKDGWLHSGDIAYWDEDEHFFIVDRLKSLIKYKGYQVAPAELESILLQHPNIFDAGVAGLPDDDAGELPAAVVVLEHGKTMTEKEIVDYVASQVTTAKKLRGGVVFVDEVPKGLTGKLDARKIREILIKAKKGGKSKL
Chain of Torsin-1A (Homo sapiens) (O14656 whole entry, looked up): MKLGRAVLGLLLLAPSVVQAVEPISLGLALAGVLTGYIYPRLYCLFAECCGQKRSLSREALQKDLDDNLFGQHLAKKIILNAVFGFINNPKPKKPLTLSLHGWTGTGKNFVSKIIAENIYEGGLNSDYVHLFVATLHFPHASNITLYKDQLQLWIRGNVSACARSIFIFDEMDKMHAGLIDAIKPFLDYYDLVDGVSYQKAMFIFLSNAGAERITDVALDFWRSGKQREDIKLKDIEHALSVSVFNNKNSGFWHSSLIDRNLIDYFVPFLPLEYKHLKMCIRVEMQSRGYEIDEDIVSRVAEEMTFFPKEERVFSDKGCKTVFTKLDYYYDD
Chain of Follistatin (Homo sapiens) (P19883 whole entry, looked up): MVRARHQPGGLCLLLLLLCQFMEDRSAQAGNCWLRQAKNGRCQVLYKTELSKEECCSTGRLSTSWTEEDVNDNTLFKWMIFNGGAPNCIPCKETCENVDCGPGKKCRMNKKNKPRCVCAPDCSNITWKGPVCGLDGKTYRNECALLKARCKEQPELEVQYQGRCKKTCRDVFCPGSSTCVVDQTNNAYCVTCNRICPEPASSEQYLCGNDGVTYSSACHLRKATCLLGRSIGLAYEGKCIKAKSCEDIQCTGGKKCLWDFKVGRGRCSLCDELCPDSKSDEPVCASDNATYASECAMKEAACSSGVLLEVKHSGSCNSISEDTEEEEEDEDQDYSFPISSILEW
Chain of Fibroblast growth factor 2 (Homo sapiens) (P09038 whole entry, looked up): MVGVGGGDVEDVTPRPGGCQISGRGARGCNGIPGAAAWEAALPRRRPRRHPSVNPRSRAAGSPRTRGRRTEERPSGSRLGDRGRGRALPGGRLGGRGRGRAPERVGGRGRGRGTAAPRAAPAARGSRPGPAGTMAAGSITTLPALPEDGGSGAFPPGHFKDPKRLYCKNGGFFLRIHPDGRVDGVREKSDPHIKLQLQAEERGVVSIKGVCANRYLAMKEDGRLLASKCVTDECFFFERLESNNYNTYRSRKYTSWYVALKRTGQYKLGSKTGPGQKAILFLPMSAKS

For `C/C=C/CN(C(=O)C#Cc1ccccc1)[C@H](CO[Si](C)(C)C(C)(C)C)c1ccccc1`, the composite z-score in [1] is -1.73; in [2], -0.0136; in assay [3] it was -0.1; in assay [4], -2.12; in assay [5], -1.52; in [6], -1.25. For the same molecule, the composite z-score in assay [8] is -0.977; in assay [9], -1.7; in assay [11], -0.515; in [16], -1.06; in assay [17] it was -0.353; in assay [18], -0.724. The composite z-score in assay [19] is -0.841; in assay [20] it was 0.248. Also, the z-score is 0.2 in assay [7]; -0.178 (inactive) in assay [10]; -4.31 (inactive) in assay [12]; 1.09 (inactive) in assay [13]; 1.94 (inactive) in assay [14]; -0.757 (inactive) in assay [15].
With `COc1cc(OC)c(C(O)C2C=CC3C(=O)N(c4ccccc4)C(=O)C3N2Nc2ccccc2F)cc1Br` (stereo not given), the composite z-score in assay [1] is 1.31; in assay [2], 1.25; in assay [3], 0.823; in assay [4], 1.01; in [5], 1.34; in [6], 0.0348. Besides, the composite z-score in assay [8] came to 0.666; in assay [9] it was 0.898; in assay [11], 0.193; in [16], 1.24; in [17], 0.206; in assay [18], 2.01. The values for the composite z-score in assay [19] and in assay [20] were 0.879 and -0.2, respectively. For the same molecule, the z-score in [7] is -0.78; in assay [10] it was -0.443 (inactive); in [12], -0.259 (inactive); in assay [13], -1.14 (inactive); in [14], 0.636 (inactive); in [15] it was 0.758 (inactive).
Consider `CC(C)(C)OC(=O)CC[C@]1(C(N)=O)N=C(c2ccc(OCCCO)cc2)O[C@H]1c1ccccc1CN=[N+]=[N-]`, for which the composite z-score was found to be 3.93 in assay [1]; 1.15 in assay [2]; 0.291 in [3]; 0.878 in assay [4]; 0.421 in assay [5]; 1.44 in assay [6]. Also, the composite z-score in assay [8] was -0.512; in [9], 0.668; in assay [11], 0.602; in assay [16], 2; in assay [17], 0.355; in assay [18], 1.57. Further, the composite z-score in assay [19] is 1.1; in assay [20] it was -0.336. Besides, the z-score was 0.187 in [7]; -4.65 (inactive) in assay [10]; 0.268 (inactive) in [12]; 0.201 (inactive) in assay [13]; 1.04 (inactive) in assay [14]; -0.671 (inactive) in assay [15].
In the case of `O=C(NCCO)C1=C[C@H](Oc2ccccc2I)[C@@H](O)[C@H](NCc2ccc(F)cc2)C1`, the composite z-score in assay [1] is -0.223; in [2], -1.23; in assay [3], -0.279; in assay [4], -2.27; in [5] it was 1.31; in assay [6], 0.795. The composite z-score in assay [8] was 1.45; in [9], -1.25; in assay [11], 0.273; in assay [16], -0.743; in [17], -0.197; in assay [18] it was 0.693. The composite z-score was found to be 1 in assay [19] and 2.08 in assay [20]. The z-score is -0.697 in assay [7]; 0.243 (inactive) in [10]; -2.8 (inactive) in [12]; 0.148 (inactive) in assay [13]; 4.56 (inactive) in assay [14]; 0.925 (inactive) in assay [15].
With `COCC1=C([C@H](O)CCc2ccccc2)[C@H](CO)n2c(=O)n(-c3ccccc3)c(=O)n2C1`, the composite z-score was -0.507 in [1]; -0.364 in assay [2]; -0.044 in assay [3]; -0.325 in [4]; 0.0942 in [5]; 1.08 in assay [6]. Moreover, the composite z-score in [8] was -0.0597; in [9] it was 0.361; in assay [11] it was -0.419; in assay [16], -0.101; in assay [17], -0.154; in assay [18] it was -0.115. Moreover, the composite z-score was -0.414 in assay [19] and 0.199 in assay [20]. Besides, the z-score was -0.152 in [7]; -1.59 (inactive) in assay [10]; -1.24 (inactive) in assay [12]; -0.84 (inactive) in assay [13]; 0.129 (inactive) in assay [14]; -0.2 (inactive) in assay [15].

These data come from PubChem BioAssay.
